Assay results reported in PubChem BioAssay.

assay: CREB reporter modulators under forskolin, primary screen, cell-based, PC12, CRE-LacZ reporter, forskolin-stimulated (AID 1146); details: luminescence, 4.5 h, higher = more signal, called active from +8 up or from −8 down;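 note: PC12 cells with 6xCRE LacZ reporter stimulated by forskolin 10 µM; beta-galactosidase reporter signal reflecting CREB driven transcription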

z-score, inactive:
COC(=O)[C@@]1(Cc2ccc(F)cc2)[C@H]2c3cc(C(=O)N4CCCC4)n(Cc4ccc(OC(F)(F)F)cc4)c3C[C@H]2CN1C(=O)c1ccccc1 0.137
CC(C)(C)OC(=O)CC[C@]1(C(N)=O)N=C(c2ccc(OCCCO)cc2)O[C@H]1c1ccccc1N=[N+]=[N-] -0.677
O=C1OCC=C[C@H]2OC34C=CCN(Cn5nnc6ccccc65)C(=O)[C@H]3N(CCO)C(=O)[C@@H]4[C@@H]12 (some centres undefined) 0.792
COc1cccc(C)c1NC(=O)O[C@H]1[C@H](OC(=O)Nc2ccc3c(c2)OCO3)[C@H](OC(=O)Nc2ccc3c(c2)OCO3)[C@@H](OC)O[C@@H]1CO -1.04
CN1C(=O)C2C=CC(C(O)c3cccs3)N(N(c3ccccc3)c3ccccc3)C2C1=O (centres undefined) -0.324
[N-]=[N+]=NCc1ccccc1[C@H]1OC(c2ccc(OCCCO)cc2)=N[C@@]1(Cc1ccccc1N=[N+]=[N-])C(=O)O -0.763
C[C@H]1C2[C@H](Cc3ccccc3)NC(=O)[C@]23C(=O)N[C@@H](Cc2ccccc2)C(=O)N2CCC[C@H]2C(=O)NC/C=C/CC/C=C/C3[C@@H]2O[C@]12C (some centres undefined) -0.688
COc1ccc(C(=O)Nc2ccc(CN3C(=O)[C@]4(O[C@H](CC(=O)N(CCO)Cc5ccccc5)[C@@H]([Si](C)(C)c5ccc(OC)cc5)[C@@H]4C)c4ccccc43)cc2)cc1 -0.221
CCCC=C(CCC)[C@@H](NC(=O)c1ccc(C(=O)OC)cc1)c1ccc(C(=O)OC)cc1 1.06
